# In PubChem BioAssay (NCI):
# Compounds without any hit were thinned out: in the full panel of roughly 83,000, 20% have a hit.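 Assay: single dose, 48 h. Readout: percent growth (0 = no net growth; negative = cell death). Active: <10.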 Values without a mark were called inactive. Calls of active or inactive are those of the source.
# Tested on: RPMI-8226 leukemia
# Assay: NCI-60 one-dose screen, 48 h (100 = growth as untreated, 0 = no growth, -100 = all killed)
# Settings: 10 µM unless noted
# Description: Growth inhibition of the RPMI-8226 human tumor cell line is measured as a screen for anti-cancer activity. Cells are grown in 96 well plates and exposed to the test compound for 48 hours. Compounds are tested at a single concentration, which is 10^-5 M for most compounds. The reported endpoint is percent growth (GI% or GIPRCNT), where numbers from 0 - 100% represent growth inhibition, and numbers from -100% - 0 represent cell death. For example, a value of 40 represents 60% growth inhibition. A value of 0 means no net growth occurred over the course of the experiment. A value of -40 indicates 40% of cells at the beginning of the experiment died by the end of the experiment. A value of -100 means all cells are dead at the end of the experiment.
# NCI-60 Human Tumor Cell Lines Screen was performed using the standard one-dose NCI protocol, which is described in more detail at https://dtp.cancer.gov/discovery_development/nci-60/default.htm.
# Compounds with GIPRCNT values below 10 were considered active. Activity score was based on GIPRCNT using the following formula: […]
# Score is 0 for GIPRCNT values of 100 or above, 50 for GIPRCNT values of 0, and 100 for GIPRCNT values of -100.
row,Structure (SMILES),growth
1,CCN(CC)CCN1C(=O)c2c(c3c4ccccc4[nH]c3c3ccc4ccccc4c23)C1=O,-33.1% (active)
2,NCCCNc1nc2ccccc2c2c(=O)c3cc(Cl)ccc3sc12,-37.9% (active)
3,C/C(Cc1ccc(Cl)cc1)=C(\c1ccc(OCCN2CCCCCC2)cc1)c1ccc(OC(=O)c2ccccc2)cc1,-24.6% (active)
4,Cc1ccc(NC(=O)c2sc3nc(C)c(C(O)c4ccccc4)cc3c2N)cc1 (stereo not given),5.22% (active)
5,CN(C)CCCC1(c2ccc(F)cc2)OCc2cc(-c3csc4ccccc34)ccc21 (stereo not given),-40.7% (active)
6,N#Cc1c(-c2ccccc2)cc(-c2ccccc2)n(CCCCC(=O)NO)c1=O,0.83% (active)
7,c1cc(OCCN2CCCC2)ccc1CNc1ccc2nc(CCC3CCCCC3)[nH]c2c1,-8.82% (active)
8,COc1ccc(/C=C(/C(=O)N2CCNCC2)c2cc(OC)c(OC)c(OC)c2)cc1O,9.6% (active)
9,Cc1cccc(-c2nc(C(C)C)sc2-c2ccnc(NCCCNS(=O)(=O)c3ccc(Cl)cc3)c2)c1,69.2%
10,O=S(=O)(N=C1C(Cl)=C(Cl)C(=NS(=O)(=O)c2ccccc2)C(Cl)=C1Cl)c1ccccc1,79.4%
11,COc1ccc2c(c1)CC[C@@H]1[C@@H]2CC[C@]2(C)c3c(cc(C#N)c4c3sc3ccccc34)C[C@@H]12,95.8%
12,O=c1cc(C(F)(F)F)c2cc(-c3cc4ccccc4c(=O)o3)c(O)cc2o1,17.7%
13,O=C(Nc1nc(Cl)nc(Nc2ccc(N3CCOCC3=O)cc2)n1)c1ccc(Cl)s1,90.3%
14,COc1c2c(cc3c1C(=O)N[C@@H]1[C@@H](O)[C@@H](O)[C@H](O)C[C@@H]31)OCCO2,102%
15,CCN1C(=O)N(CC)C2C1NN=c1s/c(=C\c3ccc(OC)cc3)c(=O)n12 (stereo not given),20.6%
16,COc1ccc(/C=C(\C(=O)NCc2cccnc2)S(=O)(=O)c2ccccc2)cc1OC,18%
17,CCOc1ncc([N+](=O)[O-])c(OCC)n1,84.8%
18,CNC(=O)c1cc(Oc2ccc3c(c2)sc2nc(-c4ccc(NC(=O)[C@@H](NC(=O)OC)C(C)C)cc4)cn23)ccn1,30.3%
19,COc1ccc(Oc2ccc(/C=C/C(=O)c3ccc(OC)c(OC)c3)cc2)cc1,54.7%
20,COC1C(O)CC(OC2CC(OC3CC(O[C@@H]4C(=O)c5c(cc6cc(OC7CC(OC8CC(O)C(O)C(C)O8)C(O)C(C)O7)c(C)c(O)c6c5O)CC4[C@H](OC)C(=O)C(C)=O)OC(C)C3O)OC(C)C2O)OC1C (stereo not given in full),1.67% (active)

row,Structure (SMILES),growth
1,COc1cc(Cc2cc(OC)c(O)c(OC)c2)cc(OC)c1O,92.7%
2,Cc1c(C(C)(C)O)cn2ncnc(Oc3ccc(NC(=O)Nc4ccc(Cl)c(C(F)(F)F)c4)c(F)c3)c12,49.9%
3,CSc1ccc2c3c(n(C[C@H](O)CO)c(=O)c2c1)-c1ccccc1C3=O,-17.3% (active)
4,Cc1cc(C)c2c(c1)N(C)c1ncnc(-n3c(C)nc4cc(C)ccc43)c1CC2C (stereo not given),35%
5,CCOC(=O)C(CCN(C)C)c1ccccc1 (stereo not given),98.2%
6,c1ccc2cc(Cn3cc(CSc4nc5ccccc5s4)nn3)ccc2c1,95.7%
7,COc1cc(-c2cc(-c3ccc(Nc4nc(Nc5ccc(Cl)cc5)nc(Nc5ccc(Cl)cc5)n4)cc3)no2)cc(OC)c1OC,7.63% (active)
8,CCN(CC)c1ccc(-c2cc(-c3cc(OC)c(OC)c(OC)c3)nc(N3CCC(O)CC3)c2C#N)cc1,-11.8% (active)
9,O=C1c2cccnc2C(=O)c2c1c(C(=O)OCCc1ccccn1)c1ccccn21,-27.2% (active)
10,CCNC(=O)N1CCc2c(Br)c3c(c(OC)c2C1Cc1ccc(OC)cc1)OCO3 (stereo not given),44.3%
11,CC(C)C1C2=C(NCCN1C(=O)c1ccncc1)C(C)(C)N(Cc1ccccc1)C2=O (stereo not given),112%
12,CC(O)Cc1c[nH]c(=O)[nH]c1=O (stereo not given),117%
13,COc1ccc(C/C(C)=C(\c2ccc(Cl)cc2)c2ccc(OCCN3CCCC3)cc2)cc1,13.9%
14,CCOC(=O)c1c(C)nc2c(c1N)C(=O)C(=O)N2Cc1ccc(OC)cc1,20.1%
15,N#Cc1c(-c2ccc(Cl)cc2)nc(NN=Cc2ccc[nH]2)nc1N1CCOCC1,6.36% (active)
16,C=C1C(=O)O[C@H]2[C@H]1CC/C(COC(=O)NCc1ccc(Cn3c(=O)sn(-c4ccc(I)cc4)c3=O)cc1)=C\CC[C@@]1(C)O[C@@H]21,7.56% (active)
17,O=C(C1=Cc2cc3ccccc3n2Cc2cnnn21)c1ccc(F)cc1,92.4%
18,CS(=O)(=O)Nc1cc(-c2ccc3ncnc(Nc4ccc(F)c(Cl)c4)c3c2)ccc1Cl,37.4%
19,Oc1ccc(-c2nc3ccc4[nH]ncc4c3c3c2CCCC3)c(F)c1,33.2%
20,CSc1ccc(N2C(=N)C(=S)N(c3ccc(C)cc3)C2=O)cc1,89%
